What follows are compounds tested on DRIVER-selected RNA biosensor (aptazyme) pool (assay: maximum fold change of ribozyme cleavage across biosensor pool versus no-compound control; higher = stronger biosensor response (ligand inhibits cleavage)). Details: 10 µM.
Method in brief: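 Fold change of cleavage, the ratio of cleaved:uncleaved read fractions versus a no-compound condition corrected with reference sequences, is given as the maximum over all biosensors. It was measured by CleaveSeq on a pool of 1,730 array-resynthesized ribozyme biosensors transcribed by T7 with 9 mM rNTPs for 15–30 min at 37°C in the presence of one compound at 10 µM final, added from a 10x DMSO stock. After reverse transcription at 50°C, cleaved and uncleaved products were PCR-barcoded and counted by Illumina sequencing.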
In the case of `Cc1ccc2c(CNC3CCC(C)CC3)c(C(=O)O)n(Cc3ccccc3F)c2c1` (stereo not given), the maximum fold change is reported as 2.5.
`O=c1oc2cc(O)ccc2c2ccccc12` gave a maximum fold change of 2.57.
Compound `CCOC(=O)C1=C(C)NC(=S)NC1c1ccc(O)c(OC)c1` (stereo not given) has a maximum fold change of 3.37.
In the case of `CN(C)CCNC(=O)CCn1c(=O)c2cccn2c2cccnc21`, the maximum fold change is reported as 3.34.
For `CC1CCN(CCCNC(=O)c2ccc(CS(=O)(=O)Cc3ccc(Cl)cc3)o2)CC1`, the maximum fold change was 2.2.
With `C=CCNC(=O)/C(C#N)=C/c1c(Oc2ccccc2)nc2ccccn2c1=O` the maximum fold change was 9.03.
With `COc1ccccc1/C=C1N=C(c2ccc(Cl)c(Cl)c2)OC1=O` the maximum fold change was 3.36.
`Cc1oc2ncn3c(C)nnc3c2c1C(=O)NC1CC1` was tested, and the maximum fold change was 2.62.
Compound `CCOC(=O)c1ccc(-c2sc3nc(N4CCOCC4)c4c(c3c2N)CC(C)(C)OC4)o1` has a maximum fold change of 2.03.
For `c1cc(-c2nc3cc(Oc4ccc5[nH]c(-c6ccncc6)nc5c4)ccc3[nH]2)ccn1`, the maximum fold change was 14.3.
In the case of `N#C/C(=Cc1c(Oc2ccc(cc2)Br)nc2n(c1=O)cccc2)/C(=O)NC1CCCCC1`, the maximum fold change is reported as 2.99.
For `O=C(CSc1nnc(-c2ccc(Cl)s2)o1)N1CCOCC1`, the maximum fold change was 3.21.
For `Cc1c[n+]([O-])n(-c2ccc(C(=O)O)cc2)n1`, the maximum fold change was 2.15.
`Cc1ccc(C)c(Cn2c(C)c(CNCc3ccc(Cl)cc3)c(C(=O)O)c2C)c1` gave a maximum fold change of 2.54.
For `CCOc1cc2c(cc1OCC)C1C(C(=O)NCc3cccnc3)c3ccccc3C(=O)N1CC2` (stereo not given), the maximum fold change was 4.02.
Work on `COc1ccc(-c2cc3c(=O)n(CC(=O)NCc4ccccn4)ncn3n2)cc1` yielded a maximum fold change of 3.51.
For `Cc1ccc(S(=O)(=O)NC(CC(=O)O)c2cccs2)cc1` (stereo not given), the maximum fold change was 2.72.
`CCOc1cc(C2c3c(-c4ccccc4O)n[nH]c3C(=O)N2CCO)ccc1OCc1ccccc1` (stereo not given) showed a maximum fold change of 3.55.
`Cc1ccc(CNc2nc3ccc(C)cc3n3cnnc23)cc1` showed a maximum fold change of 2.77.
For `C=C(C)Cn1c(NCCCN2CCOCC2)nc2c1c(=O)[nH]c(=O)n2C`, the maximum fold change was 2.3.
`Cc1c(C(=O)Nc2ccncc2)sc2nc(-c3ccccc3)cn12` showed a maximum fold change of 3.12.
In the case of `CCc1ccc(C2c3c(-c4ccccc4O)n[nH]c3C(=O)N2CC2CCCO2)cc1` (stereo not given), the maximum fold change is reported as 1.83.
Work on `CCOC(=O)c1cnc(SCc2cccc(C)c2)nc1N` yielded a maximum fold change of 7.72.
Work on `COc1ccc(-c2cc(-c3nc4c5c(ncn4n3)CCC5)n[nH]2)cc1` yielded a maximum fold change of 1.38.
Work on `CCN(Cc1ccccc1)Cc1csc(C)c1C` yielded a maximum fold change of 3.07.
In the case of `CCOC(=O)c1cnc(SC)nc1N`, the maximum fold change is reported as 3.4.
Work on `CCOC(=O)c1sc2nc(C)nc(NCc3ccccc3OC)c2c1C` yielded a maximum fold change of 4.59.
`CCOc1ccc(S(=O)(=O)N2CCN(Cc3ccccc3)CC2)c2cccnc12` gave a maximum fold change of 5.08.
For `Cc1ccc(S(=O)(=O)NCC2CCC(C(=O)NCC(C)c3ccccc3)CC2)cc1` (stereo not given), the maximum fold change was 4.21.
`c1ccc(-c2nc3cc(Oc4ccc5[nH]c(-c6ccccn6)nc5c4)ccc3[nH]2)nc1` was tested, and the maximum fold change was 2.66.

From the supplement of paper PMC9477273
